Data taken from PubChem BioAssay AID588398 (Broad Institute, 2011).
Hit rate of the full screen: of about 1,200 compounds, about 110 (9.2%) were called active. Inconclusive results (about 8%) are left out.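 How the source made its calls: active means pathway reporter half-maximal dose under half the control reporter's, or control reporter unaffected while pathway reporter is inhibited; inconclusive means either signal flat at 30 to 70% inhibition or poorly fitted; inactive means the rest.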 Not all results are given here. Entries that show only a call come without a potency. Potency and affinity values are given separately.

experiment: LMP1 TES1 pathway selectivity over dsRED control – imaging, HEK293T, dual-color eGFP/dsRED, cherry-picks, selectivity assay for LMP1 NF-kB inhibitor project, dose response (AID 588398); conditions: 48 h; HEK293T Tet-On dsRED counter-screen channel, at 19.5 µM (top of the series)

Structure (SMILES)	outcome
CCNc1nc(CN2CCOCC2)nc2sc3c(c12)CCC3	inactive
Cc1nn(-c2ccccc2)c(Cl)c1C(=O)N1CCN(c2ncnc3c2cnn3-c2ccccc2)CC1	inactive
O=c1nc(N/N=C/C=C/c2ccccc2)cn[nH]1	inactive
CN(CCNC(=O)C1CCN(S(=O)(=O)N2CCOCC2)CC1)CCc1ccccc1	inactive
O=C(N/N=C/c1cc2c3c(c1O)CCCN3CCC2)c1ccccc1O	inactive
CCOC(=O)C1CCN(S(=O)(=O)Cc2ccccc2)C1=O (configuration not stated)	inactive
CCOC(=O)CCSc1nc(N2CCOCC2)c2c(c1C#N)CC(C)(C)OC2	inactive
COc1ccc(C=NNc2nc3ccccc3s2)cc1	inactive
C(=Cc1nc2ccccc2o1)c1ccc2c(c1)OCO2	inactive
c1ccn2cc(-c3ccc4c(c3)OCCO4)nc2c1	inactive
CC1CCN(CCOc2ccc(C(=O)c3ccccc3)cc2)CC1	inactive
CCC(C)[C@H](NC(=O)NCc1cccnc1)C(=O)OC (some centres not stated)	inactive
CCOc1ccc(Nc2ncnc3ccc([N+](=O)[O-])cc23)cc1	inactive
Cc1cc(C(=O)COc2cccnc2[N+](=O)[O-])c(C)n1-c1ccccc1F	inactive
O=C1CCCCC1Sc1nnc(-c2ccc3c(c2)OCO3)o1 (configuration not stated)	inactive
C=CCn1c(=O)/c(=C/c2ccc(Cl)cc2)s/c1=C(\C#N)c1nnc2n1CCCCC2	inactive
Cc1ccc(OCC(=O)NNC(=S)NC(=O)C2CCCCC2)c(C)c1	inactive
Cc1cc(NC(=O)c2ccc(C)s2)n(-c2nc3ccccc3[nH]2)n1	inactive
COc1ccc(OC)c(NC(=O)COC(=O)COc2ccc(Nc3ccccc3)cc2)c1	inactive
C(=Cc1cnc2ccccc2n1)c1ccc2c(c1)OCO2	inactive
CCOc1ccc(NC(=O)c2ccc(N3CC4CC(C3)c3cccc(=O)n3C4)c(NC(=O)c3cccnc3)c2)cc1 (configuration not stated)	inactive
COc1ccc(N2C(=O)C(Cl)=C(NCc3ccccc3)C2=O)cc1	inactive
Cc1ccc(S(=O)(=O)N2CCN(C(=O)COC(=O)COc3ccc(Cl)cc3)CC2)c(C)c1	inactive

Structure (SMILES)	outcome
CCOc1ccccc1/C=C/c1onc(C)c1S(=O)(=O)N1CCC(C(=O)N(CC)CC)CC1	inactive
CCOC(=O)N1CCC(NC(=O)C2CCCN(Cc3nc(-c4cccc(Cl)c4)oc3C)C2)CC1 (configuration not stated)	inactive
COc1ccc(S(=O)(=O)N2CCCCCC2)cc1C(=O)OCc1cccc(OC)c1OC	inactive
Fc1cccc(Cl)c1/C=N/n1c(-c2cccnc2)n[nH]c1=S	inactive
CC(=O)c1cccc(NC(=O)Nc2ccc(C(=O)N3CCOCC3)cc2)c1	inactive
O=C(c1ccccc1Br)N1CCN(Cc2ccc3c(c2)OCO3)CC1	inactive
CC(=O)NC(c1ccc(Cl)cc1)c1ccc2cccnc2c1O (configuration not stated)	inactive
CCC(=O)NC(c1ccc(Cl)cc1Cl)c1ccc2cccnc2c1O (configuration not stated)	inactive
Cc1ccc2[nH]c3c(c2c1)CCCC3NC(=O)CCl (configuration not stated)	inactive
Cc1cccc(-n2c(O)c(C=Nc3c(C)n(C)n(-c4ccccc4)c3=O)c3ccccc3c2=O)n1	inactive
CC(=O)OC1CCC2(C)C(CCC3C4CC=C(C(C)=O)C4(C)OC(=O)CC32)C1 (configuration not stated)	inactive
O=C1NC(=O)/C(=C\c2ccc(OCc3cccc(C(=O)O)c3)c(Cl)c2)N1	inactive
CN1CCN(C(=O)C2=C[C@@H](C(C)(C)C)C[C@@H](OCc3ccc(CO)cc3)O2)CC1	inactive
COc1ccc(N2CCN(CCNC(=O)CCCn3c(=O)[nH]c4cc(Cl)ccc4c3=O)CC2)cc1	inactive
CCn1c(SC(C)C)nnc1-c1c[nH]c2ccccc12	inactive
CCn1c2ccccc2c2cc(/C=N/NC(=O)c3ccncc3)ccc21	inactive
CCn1c2ccccc2c2cc(/C=N/NC(=O)c3cc(O)cc(O)c3)ccc21	inactive
CC1CC(C)C(=O)C(C(CC2CC(=O)NC(=O)C2)OC(=O)CC(=O)c2ccccc2)C1 (configuration not stated)	inactive
COc1cc(C(c2sc3nc(C)nn3c2O)N2CCc3ccccc3C2)cc(OC)c1OC (configuration not stated)	inactive
CCOc1ccccc1NC(=O)Cn1c(=O)sc2ccccc21	inactive
O=C(NC(c1ccc(Cl)cc1)c1cc(Cl)c2cccnc2c1O)c1cccnc1 (configuration not stated)	inactive
CCOc1cc(Br)cc(/C=N/NC(=O)c2cccnc2)c1O	inactive
Cc1cc(N2CCOCC2)c2c(N)c(Br)cc(C)c2n1	inactive

Structure (SMILES)	outcome
CC1CC(C)CN(S(=O)(=O)c2ccc(NC(=O)CCN3C(=O)C4CC=CCC4C3=O)cc2)C1 (configuration not stated)	inactive
CCN(CC)S(=O)(=O)c1cccc(-n2c(O)c(C=Nc3ccccc3C(=O)O)c3ccccc3c2=O)c1	inactive
Cc1ccc(CN2C(=O)CCC2C(=O)NCCCN2CCC(C)CC2)cc1 (configuration not stated)	inactive
Cn1cc(SCC(=O)NCC2CCCO2)c2ccccc21 (configuration not stated)	inactive
O=Cc1ccc(-c2cccs2)s1	inactive
COc1ccc(NC(=O)CCS(=O)(=O)c2ccc3c(c2)CCN3C(C)=O)cc1	inactive
C=CCn1c(C)c(C(C)=O)c(N2CCN(C(c3ccccc3)c3ccccc3)CC2)nc1=S	inactive
O=C(N/N=C/c1cccs1)c1n[nH]c2c1CCCC2	inactive
COc1cc2oc(=O)cc(-c3ccc(-c4ccc(N(C)C)cc4)cc3)c2c(OC)c1OC	inactive
COc1ccc(C=Cc2ccc3ccccc3n2)c(OC)c1	inactive
COc1ccc(C(=O)NCCNc2nc3cc(C)c(C)cc3cc2C)cc1	inactive
O=C(c1sc2cc([N+](=O)[O-])ccc2c1Cl)N1CCOCC1	inactive
O=C(N/N=C/c1sc2ccccc2c1O)c1cccc2ccccc12	inactive
COc1cccc(C(=O)CC(=O)C(=O)Nc2ccc(C)cc2Cl)c1	inactive
COc1ccc(NC2=NCC(Cc3ccc(Br)cc3)S2)cc1 (configuration not stated)	inactive
O=C(O)c1ccc(C=NNC(=O)c2cccc3ccccc23)cc1	inactive
O=C(N/N=C/c1ccc(O)cc1O)c1ccc(CN2C(=O)c3cccc4cccc2c34)cc1	inactive
O=c1oc2ccccc2c(O)c1/C=N/c1ccccn1	inactive
Cc1nnc(NC(=O)CSc2nnc(Cc3cccn3C)n2CCc2ccccc2)s1	inactive
COc1ccc(O)c(/C=N/NC(=O)c2ccc(OCc3cccc(Br)c3)cc2)c1	inactive
Cc1cccc(/C=N/NC(=O)CNc2cccc3ccccc23)n1	inactive
